Results: article PMC5540273 (PLoS ONE, 2017)
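Also: KINOMEscan kinase panel screen.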

These compounds were tested on PRKD2. Conditions: concentration: 1 μM,replicates: in singlicate; n = 1.
In the case of `CNC(=O)c1ccccc1Sc1ccc2c(/C=C/c3ccccn3)n[nH]c2c1`, the “%Inh” value was 8%. For `O=C(NCCNc1ccnc(NCc2ccc(F)cc2)n1)c1cc2ccccc2s1` [GSK1379944], the “%Inh” value was 70%. For `CN(C)CCOc1ccc(-c2cc(-c3c[nH]nc3-c3ccccn3)ccn2)cc1` [GW835314], the “%Inh” value was 96.1%. With `Cc1cc(C(=O)Nc2ccc(Oc3ccc4nc(NC(=O)C5CC5)cn4n3)cc2)nn1-c1ccccc1` the “%Inh” value was 0%. `Cc1ccc(-n2nc(C(C)(C)C)cc2NC(=O)Nc2ccc(OCCN3CCOCC3)c3ccccc23)cc1` [GW839464] was tested, and the “%Inh” value was 20%. `CCN(CC)CCCCNc1ncc2cc(-c3c(Cl)cccc3Cl)c(NC(=O)NC(C)(C)C)nc2n1` was tested, and the “%Inh” value was 5%. With `CCN(CC)CCOc1ccc(Nc2ncc3cc(-c4c(Cl)cccc4Cl)c(=O)n(C)c3n2)cc1` [SB-601273] the “%Inh” value was 93.6%. With `Cc1cc2cn[nH]c2cc1-c1cccc2c(N)c(C(N)=O)nnc12` the “%Inh” value was 89%. With `CC(C)Nc1cc(-c2ccc3c(N)n[nH]c3c2)nc(N)n1` [GSK2221681] the “%Inh” value was 0%. In the case of `C[C@@H](Oc1cc(-c2cnn(C3CCNCC3)c2)cnc1N)c1c(Cl)ccc(F)c1Cl`, the “%Inh” value was 31%. In the case of `Cl.Cl.Nc1nc(-c2ccc3c(N)n[nH]c3c2)cc(N2CCCC(NC(=O)c3ccccc3)C2)n1` (stereo not drawn) [GSK2286775], the “%Inh” value was 0%. For `CC(C)N1C(=O)Cc2cc(Nc3ncc(C(F)(F)F)c(NCc4cccc(S(C)(=O)=O)c4)n3)ccc21`, the “%Inh” value was 16%. In the case of `Cl.Cl.NC[C@H](Cc1ccc(C(F)(F)F)cc1)NC(=O)c1cc(Br)c(-c2ccnc3[nH]ccc23)s1` [GSK1487252], the “%Inh” value was 57%. `C[C@@H]1CCN(C(=O)CC#N)C[C@@H]1N(C)c1ncnc2[nH]ccc12` was tested, and the “%Inh” value was 0%. For `CN(C)CC(O)COc1ccc(Nc2nccc(-c3cnn4nc(N5CCOCC5)ccc34)n2)cc1` (stereo not drawn) [GW767488], the “%Inh” value was 98.2%. In the case of `Cc1occc1-c1nc(N)c(OC[C@@H](N)Cc2c[nH]c3ccccc23)cc1-c1cc2c(C)n[nH]c2cn1` [GSK1660450], the “%Inh” value was 97.4%. For `Cc1ccc2c(-c3ccncc3)c(-c3ccc(F)cc3)nn2c1.Cl` [GW461484], the “%Inh” value was 55%. For `C[C@H]1Oc2cc(cnc2N)-c2c(nn(C)c2C#N)CN(C)C(=O)c2ccc(F)cc21`, the “%Inh” value was 12%. `NC(=O)c1cc(-c2ccccc2)cc2c(C3CCNCC3)c[nH]c12` [GSK301362] was tested, and the “%Inh” value was 2%. For `C=CC(=O)Nc1cc2c(Nc3ccc(F)c(Cl)c3)ncnc2cc1OCCCN1CCOCC1` [GW781483], the “%Inh” value was 0%. With `CCn1c(-c2nonc2N)nc2c(C#CC(C)(C)O)nc(OCCN)cc21.Cl.Cl` [GSK902056] the “%Inh” value was 14%. `Cc1n[nH]c2ccc(-c3cc(OC[C@@H](N)Cc4ccccc4)cnc3-c3ccoc3)cc12.O=C(O)C(F)(F)F.O=C(O)C(F)(F)F` [GSK507358] was tested, and the “%Inh” value was 99.2%. For `Cl.Cl.NC[C@H](CC1CCCCC1)NC(=O)c1cc(Br)c(-c2ccnc3[nH]ccc23)s1` [GSK1581427], the “%Inh” value was 67%. With `COc1ccc(C[C@@H](CN)NC(=O)c2cc(Br)c(-c3ccnc4[nH]ccc34)s2)cc1.Cl.Cl` [GSK1389063] the “%Inh” value was 85%. With `Cl.Oc1cc(-c2nc(-c3ccccc3)[nH]c2-c2ccncc2)ccc1Cl` [SB-386023] the “%Inh” value was 2%. In the case of `Nc1nc(Nc2ccccc2)cc(-c2ccc3c(N)n[nH]c3c2)n1` [GSK2225749], the “%Inh” value was 0%. In the case of `O=C(NCCCN1CCOC1=O)c1cnc(NCc2cc(Cl)ccc2Cl)nc1NC1CCCC1`, the “%Inh” value was 0%.
